In the supplement of paper PMC6331611:
“And” between values parts separate entries of the source, which are not always exact repeats. Equal entries are not always repeated. ± gives the standard deviation of the averaged measurements. Whole data set: some 1,600 compounds, median “normalized intracellular growth (luminescence, IQM-normalized) in RAW264.7 macrophages” near 1, cut for the lowest 2% near 0.43. This excerpt belongs to a sample that is enriched for the lowest values.

Test system: Salmonella enterica serovar Typhimurium SL1344
Assay: normalized intracellular growth (luminescence, IQM-normalized) in RAW264.7 macrophages (fraction of plate interquartile mean); higher = more bacterial growth (less inhibition)
Settings: 10 µM

Row | SMILES | normalized intracellular growth (time point: T3 (3 h)) | normalized intracellular growth (time point: Tfinal (~6 h))
1 | NC(=O)[C@@H]1CCCN1C(=O)[C@H](Cc1c[nH]cn1)NC(=O)[C@@H]1CCC(=O)N1 | 1.02 ± 0.038 | 0.959 ± 0.044
2 | COc1c(N2CCNC(C)C2)c(F)cc2c(=O)c(C(=O)O)cn(C3CC3)c12 (stereo not drawn) | 1.02 ± 0.13 | 0.015 ± 0.0035
3 | CCCCCCc1ccc(O)cc1O.Nc1c2ccccc2nc2ccccc12 | 0.891 ± 0.014 | 1.07 ± 0.012
4 | CCn1cc(C(=O)O)c(=O)c2cc(F)c(N3CCNCC3)cc21 | 1.07 ± 0.028 | 1.19 ± 0.029
5 | COc1cc([C@@H]2c3cc4c(cc3[C@@H](O[C@@H]3O[C@@H]5CO[C@@H](c6cccs6)O[C@H]5[C@H](O)[C@H]3O)[C@H]3COC(=O)[C@H]23)OCO4)cc(OC)c1O | 1.1 ± 0.049 | 1.016 ± 0.0097
6 | C=CC1=C(C(=O)O)N2C(=O)[C@@H](NC(=O)/C(=N\O)c3csc(N)n3)[C@H]2SC1 | 0.973 ± 0.034 | 0.0262 ± 0.0031
7 | CC(C)(CO)[C@@H](O)C(=O)NCCC(=O)NCCSSCCNC(=O)CCNC(=O)[C@H](O)C(C)(C)CO | 0.981 ± 0.048 | 0.976 ± 0.089
8 | CO/N=C(\C(=O)N[C@@H]1C(=O)N2C(C(=O)O)=C(COC(C)=O)CS[C@H]12)c1csc(N)n1 | 0.898 ± 0.017 | 0.178 ± 0.0072
9 | Cc1c(C)c2c(c(C)c1O)CCC(C)(CCCC(C)CCCC(C)CCCC(C)C)O2 (stereo not drawn) [alpha-TOCHOPHEROL] | 0.999 ± 0.14 | 1.1 ± 0.13
10 | O=c1[nH]cc(F)c(=O)[nH]1 | 0.731 ± 0.089 | 0.153 ± 0.006
11 | CCCCC(CC)COC(=O)CC(C(=O)OCC(CC)CCCC)S(=O)(=O)O (stereo not drawn) | 0.943 ± 0.069 | 0.958 ± 0.027
12 | CCCCCC(C)N (stereo not drawn) | 0.993 ± 0.077 | 0.979 ± 0.12
13 | O=c1[nH]c(=O)n([C@H]2C[C@H](O)[C@@H](CO)O2)cc1I | 1.005 ± 0.0041 | 1.01 ± 0.2
14 | CC(=O)OCC1=C(C(=O)O)N2C(=O)[C@@H](NC(=O)CSc3ccncc3)[C@H]2SC1 | 1 ± 0.024 | 0.957 ± 0.042
15 | N[C@@H](C(=O)N[C@@H]1C(=O)N2C(C(=O)O)=C(Cl)CS[C@H]12)c1ccccc1 | 1.03 ± 0.054 | 1.08 ± 0.021
16 | CCC/C=C\C=C/C(=O)N[C@@H](CC(N)=O)C(=O)NC(CC(N)=O)C(=O)N[C@@H](C(=O)N[C@H](CCCN)C(=O)N[C@@H](C(=O)N[C@@H](C(=O)N[C@@H](C(=O)N[C@H](C(=O)N[C@@H](Cc1ccccc1)C(=O)N[C@H](CCCN)C(=O)NC(C(=O)N[C@H](C(=O)NC(C(=O)NCC(=O)N[C@@H](CC(C)C)C(=O)N[C@H](C)C(=O)NC(C(=O)O)C1CCC(O)C(Cl)C1)C1CCC(O)CC1)[C@H](C)O)C1CCC(O)CC1)[C@H](C)O)C1CCC(O)CC1)C1CCC(O)CC1)[C@H](C)O)C1CCC(O)CC1 (stereo partly drawn) [RAMOPLANIN [A2 shown; 2mM]] | 0.984 ± 0.051 | 1.17 ± 0.15
17 | CC(=O)c1ccc2c(c1)N(CCCN1CCN(CCO)CC1)c1ccccc1S2 | 1.04 ± 0.024 | 0.807 ± 0.11
18 | CC[C@H]1OC(=O)[C@H](C)C(=O)[C@H](C)[C@@H](O[C@@H]2O[C@H](C)C[C@H](N(C)C)[C@H]2O)[C@](C)(OC)C[C@@H](C)C(=O)[C@H](C)[C@H]2N(CCCCn3cnc(-c4cccnc4)c3)C(=O)O[C@]12C | 1.01 ± 0.086 | 0.0132 ± 0.0042
19 | CCCCCCCC/C=C\CCCCCCCC(=O)O.NCCO | 1.05 ± 0.035 | 1.09 ± 0.041
20 | CC[C@H]1OC(=O)[C@H](C)[C@@H](O[C@H]2C[C@@](C)(OC)[C@@H](O)[C@H](C)O2)[C@H](C)[C@@H](O[C@@H]2O[C@H](C)C[C@H](N(C)C)[C@H]2O)[C@](C)(O)C[C@@H](C)C(=O)[C@H](C)[C@@H](O)[C@]1(C)O | 0.964 and 0.725 | 0.913 and 0.963
21 | O=C([O-])C(O)[C@H](O)[C@@H](O)[C@H](O)[C@H](O)CO.O=C([O-])C(O)[C@H](O)[C@@H](O)[C@H](O)[C@H](O)CO.[Ca+2] (stereo partly drawn) | 1.04 ± 0.019 | 1.06 ± 0.18
22 | COc1ccc(C(=O)c2ccc(C)cc2)c(O)c1 | 1.02 ± 0.028 | 0.926 ± 0.2
23 | OC[C@H]1O[C@H](O[C@H]2[C@H](O)[C@@H](O)C(O)O[C@@H]2CO)[C@H](O)[C@@H](O)[C@@H]1O (stereo partly drawn) | 0.919 ± 0.086 | 0.986 ± 0.012

Row | SMILES | normalized intracellular growth (time point: T3 (3 h)) | normalized intracellular growth (time point: Tfinal (~6 h))
24 | CC(C)Nc1ncccn1 | 0.928 ± 0.053 | 1.05 ± 0.2
25 | Cc1nnc(SCC2=C(C(=O)O)N3C(=O)[C@@H](NC(=O)Cn4cnnn4)[C@H]3SC2)s1 | 1.09 ± 0.087 | 1.2 ± 0.074
26 | CCCc1nc(C)c2c(O)nc(-c3cc(S(=O)(=O)N4CCN(CC)CC4)ccc3OCC)nn12 | 0.997 ± 0.027 | 0.899 ± 0.1
27 | OC[C@H]1O[C@@H](O[C@@H]2[C@@H](CO)OC(O)(CO)[C@H]2O)[C@H](O)[C@@H](O)[C@H]1O (mixture of isomers) | 0.999 ± 0.021 | 0.958 ± 0.011
28 | CC(=O)N(c1onc(C)c1C)S(=O)(=O)c1ccc(N)cc1 | 0.951 ± 0.011 | 1.02 ± 0.17
29 | CC(C)C[C@@H]1NC(=O)[C@H](CCCN)NC(=O)[C@H](C(C)C)NC(=O)[C@H](Cc2ccc(O)cc2)N[C@@H](CCC(=O)O)C(=O)N[C@@H](CC(N)=O)C(=O)[C@@H](Cc2ccccc2)NC(=O)[C@H](Cc2ccccc2)NC(=O)[C@@H]2CCCN2C(=O)[C@@H](Cc2ccccc2)NC1=O | 0.95 ± 0.055 | 1 ± 0.064
30 | O=C(c1cccnc1)N1CCOCC1 | 1.01 ± 0.09 | 0.728 ± 0.18
31 | NCC(=O)CCC(=O)O | 1.09 ± 0.029 | 1.02 ± 0.042
32 | CC[C@H]1OC(=O)[C@H](C)[C@@H](O[C@H]2C[C@@](C)(OC)[C@@H](O)[C@H](C)O2)[C@H](C)[C@@H](O[C@@H]2O[C@H](C)C[C@H](N(C)C)[C@H]2O)[C@](C)(O)C[C@@H](C)CN(C)[C@H](C)[C@@H](O)[C@]1(C)O | 1.05 ± 0.039 | 0.00697 ± 0.00054
33 | C[C@]12CCC(=O)C=C1CC[C@@H]1[C@@H]2[C@@H](O)C[C@@]2(C)[C@H]1CC[C@]2(O)C(=O)COP(=O)(O)O | 0.9812 ± 0.0046 | 0.999 ± 0.047
34 | C[C@]12C=CC(=O)C=C1CC[C@@H]1[C@@H]2[C@@H](O)C[C@@]2(C)[C@H]1CC[C@]2(O)C(=O)CO | 0.8 ± 0.15 | 0.888 ± 0.078
35 | CC(=O)N(CC(O)CO)c1c(I)c(C(=O)NCCO)c(I)c(C(=O)NCC(O)CO)c1I (stereo not drawn) | 0.938 ± 0.063 | 1.17 ± 0.091
36 | CCn1cc(C(=O)O)c(=O)c2cc(F)c(N3CCNC(C)C3)c(F)c21 (stereo not drawn) | 0.996 ± 0.098 | 0.0187 ± 0.0027
37 | N=c1ccn2c(n1)O[C@H]1[C@H](O)[C@@H](CO)O[C@H]12 | 1 ± 0.029 | 1.16 ± 0.016
38 | OCc1ccccc1O | 1.07 ± 0.017 | 1.01 ± 0.022
39 | CN1CCN(c2cc3c(cc2F)c(=O)c(C(=O)O)cn3-c2ccc(F)cc2)CC1 | 0.634 ± 0.14 | 0.982 ± 0.093
40 | CN1CC(=O)N2[C@H](c3ccc4c(c3)OCO4)c3[nH]c4ccccc4c3C[C@@H]2C1=O | 1.06 ± 0.072 | 0.783 ± 0.27
41 | NCC(O)CC(=O)O (stereo not drawn) | 0.966 ± 0.067 | 1.03 ± 0.12
42 | COc1ccc(C(=O)c2ccccc2)c(O)c1 | 0.948 ± 0.07 | 0.417 ± 0.083
43 | CC1CCc2c(N3CCC(O)CC3)c(F)cc3c(=O)c(C(=O)O)cn1c23 (stereo not drawn) | 0.894 ± 0.051 | 0.0538 ± 0.029
44 | CC/C=C\C/C=C\C/C=C\C/C=C\C/C=C\C/C=C\CCC(=O)O | 0.977 ± 0.069 | 1.02 ± 0.09
45 | O=c1[nH]c(=O)n([C@H]2C[C@H](O)[C@@H](CO)O2)cc1F | 0.699 ± 0.043 | 0.209 ± 0.03
46 | O=C1C2CC3CC1CC(O)(C3)C2 | 1 ± 0.017 | 1.06 ± 0.065

Row | SMILES | normalized intracellular growth (time point: T3 (3 h)) | normalized intracellular growth (time point: Tfinal (~6 h))
47 | Cc1ncc([N+](=O)[O-])n1C | 0.936 ± 0.053 | 0.98 ± 0.1
48 | O=C(NCc1ccccc1)OCCO | 1.24 ± 0.071 | 1.33 ± 0.083
49 | CC(=O)OCC(=O)[C@@]1(O)CC[C@H]2[C@@H]3CCC4=CC(=O)C=C[C@]4(C)[C@@]3(Cl)[C@@H](Cl)C[C@@]21C | 0.961 ± 0.062 | 1.13 ± 0.022
50 | N[C@@H](CCC(=O)N[C@@H](CS)C(=O)NCC(=O)O)C(=O)O | 1.1 ± 0.056 | 0.832 ± 0.11
51 | CCOc1ccc(Cc2nccc3cc(OCC)c(OCC)cc23)cc1OCC | 0.925 ± 0.09 | 0.43 ± 0.11
52 | Cl.N=C(N)NCCC[C@H](N)C(=O)O | 1.05 ± 0.065 | 1.02 ± 0.092
53 | Nc1ccc(C(=O)O)cc1 | 1.023 ± 0.0022 | 0.829 ± 0.11
54 | C[C@H]1COc2c(C3(N)CC3)c(F)cc3c(=O)c(C(=O)O)cn1c23 | 1.36 ± 0.11 | 0.00812 ± 0.0004
55 | CO/N=C(\C(=O)N[C@@H]1C(=O)N2C(C(=O)O)=C(C[N+]3(C)CCCC3)CS[C@H]12)c1csc(N)n1 | 1.01 ± 0.054 | 0.0358 ± 0.0021
56 | C=C1c2cccc(O)c2C(=O)C2=C(O)[C@]3(O)C(=O)C(C(N)=O)=C(O)[C@@H](N(C)C)[C@@H]3[C@@H](O)[C@H]12 | 0.979 ± 0.029 | 0.103 ± 0.039
57 | FC(F)(Cl)C(F)(F)Cl | 1.02 ± 0.023 | 0.675 ± 0.21
58 | CCOc1ccc(NC(=O)CC(C)O)cc1 (stereo not drawn) | 0.969 ± 0.045 | 1.202 ± 0.0076
59 | NC(=O)c1cc[n+](CC2=C(C(=O)O)N3C(=O)[C@@H](NC(=O)[C@@H](c4ccccc4)S(=O)(=O)[O-])[C@H]3SC2)cc1 | 0.999 ± 0.056 | 1.05 ± 0.028
60 | O=S(=O)(c1cccc2cnccc12)N1CCCNCC1 | 1.02 ± 0.035 | 1.13 ± 0.067
61 | CC1(C)S[C@@H]2[C@H](N3C(=O)[C@@H](c4ccccc4)NC3(C)C)C(=O)N2[C@H]1C(=O)O | 1 ± 0.031 | 0.974 ± 0.056
62 | CC1COc2c(N3CCN(C)CC3)c(F)cc3c(=O)c(C(=O)O)cn1c23 (stereo not drawn) | 0.856 ± 0.034 | 0.134 ± 0.0023
63 | OCC(S)CS (stereo not drawn) | 0.927 ± 0.011 | 1.03 ± 0.053
64 | Nc1ncn([C@@H]2O[C@H](CO)[C@@H](O)[C@H]2O)c(=O)n1 | 0.951 ± 0.029 | 0.154 ± 0.087
65 | C[C@H](N[C@@H](CCc1ccccc1)C(=O)O)C(=O)N1Cc2ccccc2C[C@H]1C(=O)O | 1.03 ± 0.079 | 1.08 ± 0.12
66 | O=S(=O)(O)NC1CCCCC1 | 0.688 ± 0.097 | 0.748 ± 0.044
67 | CC1(C)OC(=O)C(OCC2CC2)=C1c1ccc(S(C)(=O)=O)cc1 | 1.15 ± 0.017 | 1.2 ± 0.13
68 | C=C[C@H]1CN2CC[C@H]1C[C@H]2[C@H](O)c1ccnc2ccc(OC)cc12 | 0.978 ± 0.042 | 0.953 ± 0.058
69 | CCCCC(CC)CN=C(N)N=C(N)NCCCCCCNC(N)=NC(N)=NCC(CC)CCCC (stereo not drawn) | 0.994 ± 0.063 | 1.1 ± 0.035
